# A selection: hits, their analogues and other compounds. The true share with any hit is near 19%.
# TDP1 cell noCPT: qHTS for Inhibitors of human tyrosyl-DNA phosphodiesterase 1 (TDP1): qHTS in cells in absence of CPT | DT40 Tdp1-/- hTDP1 cells, no CPT, ATP luminescence, 48 h | Potency, µM (highest dose often 46.2 µM), for the others: at the highest dose activity change, negative = growth inhibition, actives largely listed as inhibitors | 15% of 420,000 active | AID 686978, 2013; note: potency is the fitted concentration of half-maximal effect; nearly all actives have a fitted effect of over 55% in size
#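 Stably hTDP1-transfected Tdp1-null chicken DT40 cells were treated with library compounds minus camptothecin and grown for at least 48 hr at 37 °C, after which cellular ATP was quantified by luminescence.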
# HT1080 IDH1KD tx: kills HT-1080 cells with IDH1 knockdown. Potency, µM (doses to about 46.1 µM), inactives show top-dose activity, negative = toxicity, hits mostly cytotoxic. 2% of 360,000 active. HT-1080 IDH1 knockdown viability, ATP luminescence, 48 h;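 note: potency is the fitted concentration of half-maximal effect; 0% = DMSO wells and -100% = cell-free medium wells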
#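 Knockdown cells (IDH1KD HT-1080) received compounds 2 h after plating at 750 cells/well and were kept 48 h at 37 °C in 5% FBS RPMI. A CellTiter-Glo luminescence read gave % activity for curve fitting.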
# HT1080NT lethal: kills 2HG-producing HT-1080-NT fibrosarcoma cells; HT-1080-NT fibrosarcoma viability, CellTiter-Glo ATP luminescence, 48 h; Potency, µM (series often up to 46.1 µM), without a hit: top-dose activity, negative = less viability, most hits filed as cytotoxic; 1.6% of 360,000 active; AID 686970;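 note: NT is the 2HG producing partner of a matched IDH1 knockdown line; potency is the fitted concentration of half-maximal effect; 0% = DMSO-treated cells and -100% = media-only wells without cells; nearly all actives have a fitted effect of over 55% in size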
#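 Viability of the 2HG-overproducing fibrosarcoma line after 48 hours of compound exposure at 37 degrees C was determined by luminescence with CellTiter-Glo, and concentration-effect curves were then fitted and categorized.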
# ELG1 repair inh: blocks ELG1-dependent DNA repair in HEK293T cells; AID 504467; 2.3% of 330,000 active; Potency, µM (series often up to 46.1 µM), without a hit: at the highest dose activity change, negative = inhibition, most hits filed as inhibitors; HEK293T ELG1-luciferase reporter, luminescence, 16 h; DNA damage induced by 5-fluorouridine; note: potency is the fitted concentration of half-maximal effect; nearly all actives have a fitted effect of over 55% in size
#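 Quantitative HTS, concentration-response format. 2,000 cells/well co-treated with 5-fluorouridine and compound, 16 hr in 5% CO2 at 37 °C; ONE-Glo luminescence read after 30 min.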
# IL1B secr inh: blocks inflammasome-driven IL-1 beta release; THP-1 LPS/ATP IL-1B secretion, AlphaLISA, 16 h; hits give low values; activity change, % at 57.5 µM; 4.7% of 360,000 active; in the data active = activity change below about -50%; inconclusive = mostly about -30% to -49%
#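 THP-1 cells pretreated 1 hr with compounds (up to 57.5 uM final), then stimulated with LPS (250 ng/mL final) plus ATP (1.25 mM final); secreted IL-1B measured by AlphaLISA after 16 hr, decreased signal indicating inhibition.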
# TDP1 cell CPT: DT40-hTDP1 cell growth loss with CPT; chicken DT40 Tdp1-/-;hTDP1 cells + 20 nM CPT, ATP luminescence, 48 h; Potency, µM (series often up to 46.2 µM), for inactives: at the highest dose activity change, negative = growth inhibition, usual class: inhibitors; 12% of 420,000 active; note: potency is the fitted concentration of half-maximal effect; nearly all actives have a fitted effect of over 55% in size
#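 Chicken DT40 Tdp1-/- cells stably complemented with human TDP1 were seeded at 400 cells/well in medium containing 20 nM camptothecin, exposed to pin-transferred compounds, and grown at 37 °C for at least 48 hr. Viability was read as ATP luminescence.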
# Numbers without * were called inactive; ? = inconclusive; . = no result shown. Unless noted, calls come from the whole dose curve; as a rule, active = well fitted curve in the direction sought with a large enough effect; inconclusive = small, poorly fitted or top-dose-only effect, or another doubt; inactive = no such curve, though single readings can be large; an effect the other way counts as inactive or inconclusive. Unless noted, % is set by controls: 0 for no effect and ±100 for the full control effect.
SMILES,TDP1 cell noCPT,HT1080 IDH1KD tx,HT1080NT lethal,ELG1 repair inh,IL1B secr inh,TDP1 cell CPT
COCCn1c(=O)c(-c2cccc(C#N)c2)nc2cnc(N3CCN(C)CC3)nc21,0%,.,.,.,.,-6%
Cc1ccc(S(=O)(=O)CCC(=O)OCc2cc(=O)oc3cc(C)ccc23)cc1,-1%,9%,-8%,2%,16,-1%
Cn1cc(C(=O)c2ccccc2)cc1-c1nc2ccccc2n1C,18µM*,-12%,-6%,-25%,-20,?
CN(Cc1ccccc1)C(=O)c1ccc(NC(=O)C2=CSCCO2)cc1,-2%,4%,2%,?,-11,1%
O=C(CSCc1ccc(Cl)cc1)Nc1ccc2c(c1)OCCO2,-13%,-5%,-3%,?,-10,4%
Cc1cccc2cc(C#N)c(NCCCNS(=O)(=O)c3ccc(Cl)cc3)nc12,?,?,?,?,-24,18µM*
Cc1nc(NS(=O)(=O)c2ccc(N)cc2)nc(C)c1Br,-25%,.,.,.,.,-1%
O=S(=O)(c1ccc(S(=O)(=O)N(Cc2ccccc2)Cc2ccco2)cc1)N1CCCC1,?,-18%,-7%,.,-8,15µM*
Cc1nn(CC(=O)Nc2ccc(Cl)cc2Cl)c(=O)c2ccccc12,3%,0%,-4%,-4%,-15,-12%
COc1cc(/C=C2\SC(=Nc3ccccc3)N(CCc3c[nH]c4ccccc34)C2=O)ccc1OC(C)C(=O)O (configuration not stated),?,-30%,-18%,-3%,?,?
CC(C)n1c(=O)c2ccccc2n1Cc1cn(-c2ccccc2)nn1,?,0%,0%,.,5,-12%
CC(OC(=O)c1ccccc1OCC(=O)Nc1ccc(Br)cc1)C(=O)NC1CCCC1 (configuration not stated),10µM*,11%,6%,.,.,8.9µM*
CC(=O)Nc1cccc(-c2csc(Nc3cc(C)ccn3)n2)c1,?,-14%,?,?,-96*,?
CCN(C(=O)CSc1ncnc2sc(C)c(C)c12)C1CCS(=O)(=O)C1 (configuration not stated),?,-24%,-14%,?,?,0%
CC1C(=O)N(Cc2cn(CC3CCCCC3)nn2)CCS(=O)(=O)N1Cc1ccc(-c2ccncc2)cc1 (configuration not stated),-1%,3%,-5%,.,?,-30%
CC1CC[C@]2(CO)CC[C@]3(C)C(=CCC4[C@@]5(C)CCC(O)C(C)(C)C5CC[C@@]43C)C2C1C (some centres not stated),2%,.,.,.,.,7%
CCOc1ccc(-c2nonc2NC(=O)c2oc3cc(C)ccc3c2C)cc1,?,.,.,.,.,23µM*
COc1cc(OC)c(NC(=O)C(CC(C)C)N2Cc3ccccc3C2=O)cc1Cl (configuration not stated),?,.,.,.,.,15µM*
CCOC(=O)C1(Cc2ccccc2Cl)CCN(C(=O)CCn2ccnc2C)CC1,-18%,10%,14%,?,6,-18%
COc1ccc(C(=O)C(CN2CCOCC2)c2ccccc2)cc1F (configuration not stated),2.6µM*,12µM*,?,?,-101*,4.1µM*
COc1cc(/C=C/c2c([N+](=O)[O-])c(=O)n(C)c(=O)n2C)cc(OC)c1OC,?,?,-10%,-26%,-5,?
O=C(NC(NC1CCS(=O)(=O)C1)C(Cl)(Cl)Cl)c1ccc(Br)cc1 (configuration not stated),7.3µM*,?,?,-21%,-3,8.2µM*
COc1ccc(NC(=O)CN(C)C(=O)c2cn(-c3ccccc3)nc2-c2cccs2)cc1,16µM*,-2%,0%,?,-16,?
O[C@@H]1CN(Cc2ccc(-n3cccn3)cc2)CC[C@H]1N1CCN(c2ccccc2F)CC1,3.7µM*,-14%,?,?,-62*,13µM*
COc1ccccc1C(C(=O)c1ccccc1)c1ccc2ccccc2c1 (configuration not stated),16µM*,-15%,-4%,.,-71*,?
SMILES,TDP1 cell noCPT,HT1080 IDH1KD tx,HT1080NT lethal,ELG1 repair inh,IL1B secr inh,TDP1 cell CPT
O=C(O)C1OCC2(CO1)COC(C(=O)O)OC2 (configuration not stated),-4%,9%,0%,.,-5,14%
Cc1ccc(C2=CC(=O)C[C@H](c3ccc(Cl)cc3)C2)cc1,?,8%,3%,20%,18,23µM*
CCOC(=O)c1ccccc1S(=O)(=O)N1CCN(c2nc(-c3cccs3)nc3ccccc23)CC1,11µM*,23%,15%,.,.,11µM*
Cc1cc(-c2ccccc2)nc(N/N=C/c2ccc(O)cc2O)n1,18µM*,2.1µM*,?,?,-89*,?
COc1ccccc1Cc1c(C(C)(C)C)nc2c3ccccc3ccn12,2.6µM*,13µM*,?,.,?,3.3µM*
O=S(=O)(c1ccc(-n2cnnn2)cc1)N1CCN(c2cccc(C(F)(F)F)c2)CC1,-14%,.,.,.,.,-8%
Cc1cccc(N2CCN(C(=O)c3ccc4c(c3)NC(=O)C(CSCc3cccc(F)c3)N4)CC2C)c1 (configuration not stated),?,-17%,9%,22%,18,?
COc1cc2c(c(OC)c1OC)C(c1ccccc1C)CC(=O)O2 (configuration not stated),-2%,3%,7%,?,54,8%
CC(C)(C)CC(C)(C)c1ccc(O)c(CN2CCN(CCC#N)CC2)c1,23µM*,-21%,8%,-16%,-57*,?
CCOC(=O)C1=CN(CC)S(=O)(=O)NC1c1ccc(C(F)(F)F)cc1 (configuration not stated),-16%,-4%,-3%,0%,34,-19%
CN1CCC(N(C)C(=O)c2cc(S(=O)(=O)N(C)c3ccccc3)ccc2Cl)CC1,-2%,-4%,4%,0%,0,-14%
Cc1ccccc1CN1CCN(C(=O)c2cccc3ccccc23)CC1,?,9%,7%,14%,?,?
OC[C@@H]1CN(Cc2cccc(C(F)(F)F)c2)C[C@H](n2cnc3c(NCc4ccc(F)cc4)ncnc32)O1,9.2µM*,21µM*,?,.,-25,18µM*
COC(=O)/C(=N/Nc1ccccc1C)N1CCCc2ccccc21,?,-9%,0%,23%,12,-28%
N=c1c2c(-c3ccccc3)c(-c3ccccc3)n(Cc3ccco3)c2ncn1CCCO,23µM*,8.2µM*,21µM*,6%,.,13µM*
COc1ccccc1/C=C/C(=O)OCC(=O)Nc1c(C)nn(-c2ccccc2)c1C,?,0%,-2%,?,11,?
CCOC(=O)c1ccc(NC(=O)C2CCCN(c3ccc(Sc4ccc(C)cc4)nn3)C2)cc1 (configuration not stated),8.2µM*,.,.,.,.,?
CC1CCN(C(=O)Cn2c(=O)oc3cc(S(=O)(=O)N4CCCCC4)ccc32)CC1,-21%,11%,10%,-1%,17,0%

# Assay outcomes deposited in PubChem BioAssay by National Center for Advancing Translational Sciences (NCATS).
